# Assay results from PubChem BioAssay (EPA / NIEHS).
# Inconclusive results are not listed. Some structures have more than one record in an assay (separate samples or runs), and their calls can disagree. Activity calls are given as the source filed them. The calls were made as follows, unless noted: active = hit-call score of the fitted dose curve at least 0.9, where 1 is the maximum; inactive = score below 0.9.
# Experiments:
# [1] = read-out: Monokine induced gamma interferon (MIG), CXCL9 (gene 4283); assay: BSK_SAg_MIG: BioMAP Diversity Plus: SAg Assay for Monokine induced gamma interferon (MIG) Biomarker Activity (AID 2283092); conditions: primary human HUVEC with PBMC; actives raise or lower the signal
# Procedure, shortened: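 ELISA readout of MIG/CXCL9; primary human umbilical vein endothelial cells co-cultured with peripheral blood mononuclear cells; 24 h post-dose; gain/loss fit vs DMSO baseline.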
# [2] = BSK_SAg_PBMCCytotoxicity: PBMC Cytotoxicity Assessment in the BioMAP Diversity Plus: SAg Assay (AID 2283093); conditions: primary human HUVEC with PBMC;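 also: PBMC viability measured as Alamar Blue reduction fluorescence at 546/580 nm; fitted both ways against DMSO so a hit may be loss or gain of signal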;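 as to AC50: PBMC superantigen activated with SEB plus TSST-1 one hour after compound addition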
# Procedure, shortened: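 Human umbilical vein endothelial cells co-cultured with PBMC; PBMC (75,000/well) pre-treated with compound 1 h, then activated with SEB and TSST-1 (20 ng/mL final each) for 90 h. Alamar Blue added 6 h, fluorescence 546/580 nm; bidirectional fit versus DMSO.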
# [3] = read-out: Interleukin-8 (IL8), CXCL8 (gene 3576); assay: BSK_SAg_IL8: BioMAP Diversity Plus: SAg Assay for Interleukin-8 (IL8) Biomarker Activity (AID 2283094); conditions: primary human HUVEC with PBMC; actives raise or lower the signal
# Procedure, shortened: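 In this co-culture of human umbilical vein endothelium with peripheral blood mononuclear cells, IL-8 is assayed by ELISA at 24 h. DMSO serves as baseline for bidirectional curve fitting.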
# [4] = BSK_SAg_Proliferation: Cell Proliferation Assessment in the BioMAP Diversity Plus: SAg Assay (AID 2283095); conditions: primary human HUVEC with PBMC;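 also: relative cell number as total protein by SRB absorbance in sub-confluent culture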
# Procedure, shortened: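 Readout is SRB-stained protein (560 nm) in a primary human HUVEC and PBMC co-culture; sub-confluent cultures are read at 96 h. Activity is fitted bidirectionally using DMSO as baseline.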
# [5] = BSK_SAg_SRB: Viability Assessment in the BioMAP Diversity Plus: SAg Assay (AID 2283096); conditions: primary human HUVEC with PBMC;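 also: cells read one day after compound addition; hits may be either gain or loss of signal compared with DMSO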
# Procedure, shortened: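 Endothelial/PBMC primary human co-culture; compound 24 h; fix 10% TCA, stain 0.1% SRB, A560; protein content as cytotoxicity proxy; bidirectional curve fit, DMSO = baseline.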
# [6] = target: human Esterase Plasma (ES), BCHE (gene 590) (UniProt P06276); assay: NVS_ENZ_hES: NovaScreen (NVS) Enzymatic Assay for human Esterase Plasma (ES) (AID 2283157; active = hit-call score of the fitted dose curve at least 0.9, where 1 is the maximum)
# Sequence of human Esterase Plasma (ES), BCHE (gene 590) (P06276 whole entry, looked up): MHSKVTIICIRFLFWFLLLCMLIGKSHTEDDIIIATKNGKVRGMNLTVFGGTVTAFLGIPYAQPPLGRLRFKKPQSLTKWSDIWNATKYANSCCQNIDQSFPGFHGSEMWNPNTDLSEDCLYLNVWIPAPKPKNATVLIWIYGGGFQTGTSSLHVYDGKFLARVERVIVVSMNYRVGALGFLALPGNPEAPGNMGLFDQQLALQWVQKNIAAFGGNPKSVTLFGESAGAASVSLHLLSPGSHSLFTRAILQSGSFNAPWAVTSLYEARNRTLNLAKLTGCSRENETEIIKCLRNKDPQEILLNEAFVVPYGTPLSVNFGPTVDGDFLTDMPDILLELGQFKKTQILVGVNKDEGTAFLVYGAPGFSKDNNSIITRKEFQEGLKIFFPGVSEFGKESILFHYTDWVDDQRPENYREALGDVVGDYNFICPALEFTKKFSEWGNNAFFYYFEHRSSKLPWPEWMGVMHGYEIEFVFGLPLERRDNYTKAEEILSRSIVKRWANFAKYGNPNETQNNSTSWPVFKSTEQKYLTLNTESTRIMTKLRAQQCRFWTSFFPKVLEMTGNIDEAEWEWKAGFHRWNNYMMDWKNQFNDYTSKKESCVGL
# Procedure, shortened: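 Cell-free enzyme assay using esterase extracted from human plasma; colorimetric absorbance read 0.25 hour after dosing. Single-concentration duplicate screen at 25 uM, then concentration-response up to 50 uM; loss of signal scored against DMSO baseline.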
# [7] = target: human CYP2D6, CYP2D6 (gene 1565) (UniProt P10635); assay: NVS_ADME_hCYP2D6: NovaScreen (NVS) CYP450-related Enzyme Activity (ADME) Assay for human CYP2D6 (AID 2283107; active = hit-call score of the fitted dose curve at least 0.9, where 1 is the maximum)
# Sequence of human CYP2D6, CYP2D6 (gene 1565) (P10635 whole entry, looked up): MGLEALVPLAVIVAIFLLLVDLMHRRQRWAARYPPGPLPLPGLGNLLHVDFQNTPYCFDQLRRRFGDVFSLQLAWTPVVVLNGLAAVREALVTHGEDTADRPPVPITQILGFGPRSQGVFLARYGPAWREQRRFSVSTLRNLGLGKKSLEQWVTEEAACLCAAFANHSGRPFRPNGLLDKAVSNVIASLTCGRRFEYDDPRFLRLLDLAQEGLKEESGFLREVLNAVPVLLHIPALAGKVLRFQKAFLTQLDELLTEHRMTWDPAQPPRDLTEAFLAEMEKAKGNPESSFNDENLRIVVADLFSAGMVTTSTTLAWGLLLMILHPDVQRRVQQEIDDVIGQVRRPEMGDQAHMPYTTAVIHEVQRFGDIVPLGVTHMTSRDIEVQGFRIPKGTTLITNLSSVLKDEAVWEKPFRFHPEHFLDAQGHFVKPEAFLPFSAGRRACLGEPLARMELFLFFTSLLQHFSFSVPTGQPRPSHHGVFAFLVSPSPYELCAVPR
# Procedure, shortened: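 Biochemical fluorescence assay, insect-cell-derived enzyme. Read at 1 h; inhibition taken from loss of signal against acetonitrile. Screened at 10 uM in duplicate, with concentration series for actives.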
# [8] = target: rat CYP2A2, Cyp2a2 (gene 24895) (UniProt P15149); assay: NVS_ADME_rCYP2A2: NovaScreen (NVS) CYP450-related Enzyme Activity (ADME) Assay for rat CYP2A2 (AID 2283116; active = hit-call score of the fitted dose curve at least 0.9, where 1 is the maximum)
# Sequence of rat CYP2A2, Cyp2a2 (gene 24895) (P15149 whole entry, looked up): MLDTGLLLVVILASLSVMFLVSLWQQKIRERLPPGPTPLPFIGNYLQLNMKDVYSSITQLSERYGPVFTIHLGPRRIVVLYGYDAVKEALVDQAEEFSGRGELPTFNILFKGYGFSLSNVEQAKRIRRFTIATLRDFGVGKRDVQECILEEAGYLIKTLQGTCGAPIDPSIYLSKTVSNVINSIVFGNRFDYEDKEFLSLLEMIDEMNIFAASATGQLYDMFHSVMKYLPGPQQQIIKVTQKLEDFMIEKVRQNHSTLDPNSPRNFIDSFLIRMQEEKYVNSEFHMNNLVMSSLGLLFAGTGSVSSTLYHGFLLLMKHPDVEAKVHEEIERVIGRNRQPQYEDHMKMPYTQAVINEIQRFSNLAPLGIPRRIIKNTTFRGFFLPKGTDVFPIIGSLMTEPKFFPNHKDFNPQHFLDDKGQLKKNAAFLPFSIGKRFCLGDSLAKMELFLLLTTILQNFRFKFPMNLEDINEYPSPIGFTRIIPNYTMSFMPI
# Procedure, shortened: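 Cell-free recombinant rat CYP2A2 activity with fluorogenic substrate, fluorescence read 0.2 h after dosing. Chemicals screened at 10 uM in duplicate, hits then run in concentration-response up to 20 uM; signal loss versus acetonitrile baseline.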
# [9] = target: human Beta-secretase (BACE), BACE1 (gene 23621) (UniProt P56817); assay: NVS_ENZ_hBACE: NovaScreen (NVS) Enzymatic Assay for human Beta-secretase (BACE) (AID 2283140; active = hit-call score of the fitted dose curve at least 0.9, where 1 is the maximum;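 also: hits are inhibitors that reduce fluorescent substrate signal versus DMSO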)
# Sequence of human Beta-secretase (BACE), BACE1 (gene 23621) (P56817 whole entry, looked up): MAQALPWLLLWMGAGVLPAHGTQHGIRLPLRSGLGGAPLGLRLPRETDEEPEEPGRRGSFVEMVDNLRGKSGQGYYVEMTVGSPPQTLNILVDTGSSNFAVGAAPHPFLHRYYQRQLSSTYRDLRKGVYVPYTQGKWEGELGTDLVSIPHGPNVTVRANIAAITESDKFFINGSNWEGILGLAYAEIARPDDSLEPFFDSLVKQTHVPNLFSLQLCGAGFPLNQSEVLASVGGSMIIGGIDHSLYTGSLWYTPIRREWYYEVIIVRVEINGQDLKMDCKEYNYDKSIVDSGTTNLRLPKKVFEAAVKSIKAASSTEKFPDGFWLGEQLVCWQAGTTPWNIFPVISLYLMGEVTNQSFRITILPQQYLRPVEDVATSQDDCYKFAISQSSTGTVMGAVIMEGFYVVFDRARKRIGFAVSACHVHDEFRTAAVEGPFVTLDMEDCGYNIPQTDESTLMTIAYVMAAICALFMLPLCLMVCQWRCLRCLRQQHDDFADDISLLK
# Procedure, shortened: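 Recombinant BACE1 (SF9 extract) incubated with compound and fluorescent substrate, 1 h. Plates carried positive and DMSO negative controls. Initial single dose 25 uM, duplicate; confirmation by concentration series.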
# [10] = target: human Matrix Metalloproteinase-9 (MMP9), MMP9 (gene 4318) (UniProt P14780); assay: NVS_ENZ_hMMP9: NovaScreen (NVS) Enzymatic Assay for human Matrix Metalloproteinase-9 (MMP9) (AID 2283190; active = hit-call score of the fitted dose curve at least 0.9, where 1 is the maximum;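 also: cell-free recombinant MMP9 protease activity read by fluorescent substrate signal; active means inhibition seen as loss of fluorescence signal versus DMSO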)
# Sequence of human Matrix Metalloproteinase-9 (MMP9), MMP9 (gene 4318) (P14780 whole entry, looked up): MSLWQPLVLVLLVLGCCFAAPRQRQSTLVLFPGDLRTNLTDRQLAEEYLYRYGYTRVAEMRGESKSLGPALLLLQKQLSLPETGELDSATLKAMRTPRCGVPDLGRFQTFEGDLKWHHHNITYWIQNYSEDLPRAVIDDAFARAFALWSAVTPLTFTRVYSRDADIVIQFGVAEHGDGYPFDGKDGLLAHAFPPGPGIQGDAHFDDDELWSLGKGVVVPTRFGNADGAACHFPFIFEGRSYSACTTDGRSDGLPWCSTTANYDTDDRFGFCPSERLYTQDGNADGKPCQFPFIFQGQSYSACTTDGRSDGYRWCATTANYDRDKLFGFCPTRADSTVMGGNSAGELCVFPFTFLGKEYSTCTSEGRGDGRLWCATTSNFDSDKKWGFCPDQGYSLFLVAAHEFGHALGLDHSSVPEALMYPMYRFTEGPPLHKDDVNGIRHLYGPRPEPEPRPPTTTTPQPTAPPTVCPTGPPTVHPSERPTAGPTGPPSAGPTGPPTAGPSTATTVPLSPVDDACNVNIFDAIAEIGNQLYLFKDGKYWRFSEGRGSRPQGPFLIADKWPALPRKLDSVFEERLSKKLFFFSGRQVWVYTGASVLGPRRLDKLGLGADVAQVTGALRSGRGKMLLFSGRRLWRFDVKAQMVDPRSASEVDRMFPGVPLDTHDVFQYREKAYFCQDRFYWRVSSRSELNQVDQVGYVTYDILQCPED
# Procedure, shortened: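 Cell-free fluorescence-intensity enzyme activity assay using extracted protein, read 1 h after dosing. Loss of signal versus DMSO baseline indicates inhibition; primary screen in duplicate at 25 uM, actives followed up in concentration series.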
# [11] = target: human Caspase 5 (CASP5), CASP5 (gene 838) (UniProt P51878); assay: NVS_ENZ_hCASP5: NovaScreen (NVS) Enzymatic Assay for human Caspase 5 (CASP5) (AID 2283137; active = hit-call score of the fitted dose curve at least 0.9, where 1 is the maximum)
# Sequence of human Caspase 5 (CASP5), CASP5 (gene 838) (P51878 whole entry, looked up): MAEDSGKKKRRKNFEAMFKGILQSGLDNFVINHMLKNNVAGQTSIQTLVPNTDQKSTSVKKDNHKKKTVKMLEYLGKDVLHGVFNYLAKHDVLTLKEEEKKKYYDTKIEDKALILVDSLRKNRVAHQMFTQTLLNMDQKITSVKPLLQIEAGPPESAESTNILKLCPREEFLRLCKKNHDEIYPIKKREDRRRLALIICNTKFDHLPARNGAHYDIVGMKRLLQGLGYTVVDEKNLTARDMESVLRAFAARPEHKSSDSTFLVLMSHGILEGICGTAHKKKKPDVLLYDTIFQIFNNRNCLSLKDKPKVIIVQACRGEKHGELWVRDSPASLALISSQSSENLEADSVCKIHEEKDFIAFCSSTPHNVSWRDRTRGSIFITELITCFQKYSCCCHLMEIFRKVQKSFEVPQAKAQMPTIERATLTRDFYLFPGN
# Procedure, shortened: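 Cell-free protease assay with bacterially expressed CASP5 and a fluorescent substrate, measured at 2 h. Values fitted relative to DMSO as baseline, from concentration-response series topping at 50 uM.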
# [12] = target: Cytochrome P450 3A4 (Homo sapiens) (UniProt P08684); assay: NVS_ADME_hCYP3A4: NovaScreen (NVS) CYP450-related Enzyme Activity (ADME) Assay for human CYP3A4 (AID 2283110; active = hit-call score of the fitted dose curve at least 0.9, where 1 is the maximum)
# Sequence of Cytochrome P450 3A4 (Homo sapiens) (P08684 whole entry, looked up): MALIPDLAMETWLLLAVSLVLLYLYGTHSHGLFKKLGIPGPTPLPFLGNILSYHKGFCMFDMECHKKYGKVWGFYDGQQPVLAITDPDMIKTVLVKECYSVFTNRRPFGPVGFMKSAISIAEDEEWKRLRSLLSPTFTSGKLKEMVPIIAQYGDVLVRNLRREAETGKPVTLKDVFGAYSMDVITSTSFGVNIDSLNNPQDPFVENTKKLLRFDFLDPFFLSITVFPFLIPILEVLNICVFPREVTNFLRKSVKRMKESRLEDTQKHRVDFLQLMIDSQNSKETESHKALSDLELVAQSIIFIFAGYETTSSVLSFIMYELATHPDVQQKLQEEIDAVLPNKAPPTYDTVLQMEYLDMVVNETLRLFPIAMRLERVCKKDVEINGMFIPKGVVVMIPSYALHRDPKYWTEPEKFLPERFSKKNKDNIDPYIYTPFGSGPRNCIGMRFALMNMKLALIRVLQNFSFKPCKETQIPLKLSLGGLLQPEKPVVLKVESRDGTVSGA
# Procedure, shortened: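 Cell-free assay using insect-cell-expressed human CYP3A4 with a fluorogenic substrate; fluorescence intensity was read 0.33 hour after dosing. Loss of signal relative to acetonitrile vehicle indicated inhibition. Primary single-concentration screen at 10 uM, in duplicate, then concentration series.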
# [13] = target: human Dual Specificity Protein Phosphatase 3 (DUSP3), DUSP3 (gene 1845) (UniProt P51452); assay: NVS_ENZ_hDUSP3: NovaScreen (NVS) Enzymatic Assay for human Dual Specificity Protein Phosphatase 3 (DUSP3) (AID 2283152; active = hit-call score of the fitted dose curve at least 0.9, where 1 is the maximum;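 also: phosphatase activity of recombinant human DUSP3 on a fluorogenic substrate without cells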)
# Sequence of human Dual Specificity Protein Phosphatase 3 (DUSP3), DUSP3 (gene 1845) (P51452 whole entry, looked up): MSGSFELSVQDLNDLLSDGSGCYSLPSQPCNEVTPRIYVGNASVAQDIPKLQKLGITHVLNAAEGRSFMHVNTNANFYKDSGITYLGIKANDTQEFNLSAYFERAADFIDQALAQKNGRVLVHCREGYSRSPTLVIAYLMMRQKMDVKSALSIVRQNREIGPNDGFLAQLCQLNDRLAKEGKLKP
# Procedure, shortened: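 Cell-free assay with recombinant human DUSP3 and fluorogenic substrate, read by fluorescence intensity. Primary screen ran duplicate at 25 uM; actives followed up in concentration series; loss of signal versus DMSO scored.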
# [14] = target: human CYP2C9, CYP2C9 (gene 1559) (UniProt P11712); assay: NVS_ADME_hCYP2C9: NovaScreen (NVS) CYP450-related Enzyme Activity (ADME) Assay for human CYP2C9 (AID 2283108; active = hit-call score of the fitted dose curve at least 0.9, where 1 is the maximum)
# Sequence of human CYP2C9, CYP2C9 (gene 1559) (P11712 whole entry, looked up): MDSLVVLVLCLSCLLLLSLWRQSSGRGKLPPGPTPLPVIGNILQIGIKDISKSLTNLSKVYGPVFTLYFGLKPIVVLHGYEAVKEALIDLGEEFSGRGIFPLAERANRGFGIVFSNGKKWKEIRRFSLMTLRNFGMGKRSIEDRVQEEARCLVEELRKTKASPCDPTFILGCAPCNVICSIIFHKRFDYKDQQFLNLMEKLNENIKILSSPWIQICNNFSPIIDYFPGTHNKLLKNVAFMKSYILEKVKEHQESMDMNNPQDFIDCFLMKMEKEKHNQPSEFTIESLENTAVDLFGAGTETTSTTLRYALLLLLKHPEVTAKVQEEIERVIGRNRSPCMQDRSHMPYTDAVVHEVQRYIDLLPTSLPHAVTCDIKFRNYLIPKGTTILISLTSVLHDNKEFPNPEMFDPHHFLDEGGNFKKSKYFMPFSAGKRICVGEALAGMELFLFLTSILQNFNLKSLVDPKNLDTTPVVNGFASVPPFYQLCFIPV
# Procedure, shortened: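 Cell-free assay of recombinant human CYP2C9 produced in Sf9 cells, with enzyme activity read by fluorescence intensity 0.75 h after compound addition. Loss of signal versus an acetonitrile negative control indicates inhibition. Primary screen used 10 uM in duplicate; actives were retested in concentration series.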
smiles,measurement,setting,value
CN(C)C(=O)Nc1ccc(Oc2ccc(Cl)cc2)cc1,outcome,[1],inactive
same,outcome,[2],inactive
same,outcome,[3],inactive
same,outcome,[4],inactive
same,outcome,[5],inactive
CCOC(=O)C(C#N)=C(c1ccccc1)c1ccccc1,outcome,[1],inactive
same,AC50,[2],1.24 µM (active)
same,outcome,[2],inactive
same,AC50,[3],20 µM (active)
same,outcome,[3],inactive
same,AC50,[4],14.1 µM (active)
same,outcome,[4],inactive
same,outcome,[5],inactive
CCC(C)c1cc([N+](=O)[O-])cc([N+](=O)[O-])c1OC(=O)OC(C)C (stereo unspecified),AC50,[1],9.7 µM (active)
same,AC50,[2],28.3 µM (active)
same,outcome,[3],inactive
same,AC50,[4],9.53 µM (active)
same,AC50,[5],20 µM (active)
Clc1cc(Cl)c(-c2c(Cl)c(Cl)cc(Cl)c2Cl)cc1Cl,outcome,[1],inactive
same,AC50,[2],17.4 µM (active)
same,AC50,[3],10 µM (active)
same,AC50,[4],14.3 µM (active)
same,outcome,[5],inactive
COc1ccc(OC)c(N=Nc2c(O)ccc3ccccc23)c1,outcome,[1],inactive
same,AC50,[2],2.12 µM (active)
same,outcome,[3],inactive
same,AC50,[4],2.25 µM (active)
same,outcome,[5],inactive
CCCCCCC(CO)CCCC (stereo unspecified),outcome,[1],inactive
same,outcome,[2],inactive
same,outcome,[3],inactive
same,AC50,[4],37.3 µM (active)
same,outcome,[4],inactive
same,outcome,[5],inactive
COCCOC(=O)c1ccccc1C(=O)OCCOC,AC50,[6],18.6 µM (active)
CC(=O)C(C)O (stereo unspecified),AC50,[7],5 µM (active)
CC1(C)C(=O)N(Cl)C(=O)N1Br,AC50,[8],5.02 µM (active)
CC(C)(N=C=O)c1cccc(C(C)(C)N=C=O)c1,outcome,[1],inactive
same,outcome,[3],inactive
same,outcome,[4],inactive
same,outcome,[5],inactive
same,outcome,[9],inactive
same,AC50,[10],0.933 µM (active)
Oc1c(Cl)cc(Cl)c(Cl)c1Cc1c(O)c(Cl)cc(Cl)c1Cl,AC50,[1],8.51 µM (active)
same,AC50,[2],12.9 µM (active)
same,AC50,[3],4.7 µM (active)
same,AC50,[4],4.05 µM (active)
same,AC50,[5],15.6 µM (active)
same,AC50,[11],2.9 µM (active)
same,AC50,[9],1.21 µM (active)
C1CCCCC1,outcome,[12],inactive
CC(C)CC(C)CC(O)CC(C)C (stereo unspecified),AC50,[10],5.13 µM (active)
CCCCCCCCCCCCCCCC(=O)OC/C=C(C)/C=C/C=C(C)/C=C/C1=C(C)CCCC1(C)C,outcome,[1],inactive
same,outcome,[2],inactive
same,outcome,[3],inactive
same,AC50,[4],20 µM (active)
same,outcome,[5],inactive
same,AC50,[11],5.57 µM (active)
same,AC50,[13],25 µM (active)
CCCCCCOCCOCCO,AC50,[14],0.238 µM (active)
O=C1c2ccccc2C(=O)c2c(O)ccc(O)c21,outcome,[1],inactive
same,AC50,[2],14.4 µM (active)
same,AC50,[3],3.15 µM (active)
same,AC50,[4],16.5 µM (active)
same,outcome,[5],inactive
same,AC50,[11],7.12 µM (active)
same,AC50,[9],25 µM (active)
COC(C)(C)CCO,outcome,[9],inactive
c1ccc2cc(Nc3ccc(Nc4ccc5ccccc5c4)cc3)ccc2c1,outcome,[1],inactive
same,outcome,[2],inactive
same,outcome,[3],inactive
same,outcome,[4],inactive
same,outcome,[5],inactive
same,outcome,[11],inactive
same,AC50,[9],13.1 µM (active)
same,AC50,[13],22.4 µM (active)
